Assay in all cases: NCI-60 one-dose screen, 48 h (100 = growth as untreated, 0 = no growth, -100 = all killed)
One assay relates to K-562 leukemia. To be noted: 10 µM unless noted.
For another assay, the system named is MALME-3M melanoma. Particulars: 10 µM unless noted.
Another assay concerns MDA-MB-231 breast. To be noted: 10 µM unless noted.
The next assay relates to RXF 393 renal. Particulars: 10 µM unless noted.
The test system of the next assay is SF-268 CNS. Particulars: 10 µM unless noted.
The next assay relates to SF-295 CNS. To be noted: 10 µM unless noted.
For a further assay, the system named is SF-539 CNS. Particulars: 10 µM unless noted.
The subject of the next assay is UACC-257 melanoma. Particulars: 10 µM unless noted.
The subject of a further assay is HCT-15 colon. To be noted: 10 µM unless noted.
The next assay relates to HT29 colon. Particulars: 10 µM unless noted.
Another assay has as its system SNB-75 CNS. To be noted: 10 µM unless noted.
In another assay the test system is SNB-19 CNS. To be noted: 10 µM unless noted.
In the next assay the test system is U251 CNS. To be noted: 10 µM unless noted.
For the next assay, the system named is PC-3 prostate. To be noted: 10 µM unless noted.
A further assay has as its system SK-MEL-5 melanoma. Particulars: 10 µM unless noted.
The test system of a further assay is UACC-62 melanoma. Particulars: 10 µM unless noted.
In another assay the test system is LOX IMVI melanoma. To be noted: 10 µM unless noted.
The test system of another assay is SK-MEL-28 melanoma. To be noted: 10 µM.
Another assay relates to SK-MEL-2 melanoma. Particulars: 10 µM unless noted.
Another assay relates to M14 melanoma. Particulars: 10 µM unless noted.

The values that follow come from PubChem BioAssay (NCI).

The panel holds about 83,000 compounds, 20% with a hit somewhere; the sample as a whole holds those more often.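 Testing used 96-well plates and a 48-hour single-concentration exposure. Example: -40 means 40% of the starting cells died.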 Values without a mark were called inactive. Calls of active or inactive are those of the source. Rule for the calls: active = growth percent below 10; inactive = the rest.

Take `O=C(/C=C/c1ccc(Cl)cc1)c1ccc(Nc2nc(NCCO)nc(Nc3ccc(Cl)cc3)n2)cc1`: the growth in the assay on K-562 leukemia was 37.6%; in the assay on MALME-3M melanoma, 90.3%; with MDA-MB-231 breast, 62.4%; in the assay on RXF 393 renal, 54.3%; with SF-268 CNS, 60.2%; in the assay with SF-295 CNS, 87.2%. Moreover, the growth was 64.8% with SF-539 CNS; 95.8% with UACC-257 melanoma; 25.9% in the assay on HCT-15 colon; 30.5% in the assay with HT29 colon; 47.5% in the assay with SNB-75 CNS; 77.6% with SNB-19 CNS. Also, the growth in the assay with U251 CNS is 21.8%; in the assay with PC-3 prostate, 53.1%; with SK-MEL-5 melanoma it was 81.5%; with UACC-62 melanoma, 60.7%; in the assay on LOX IMVI melanoma, 37.2%; in the assay on SK-MEL-28 melanoma it was 78.1%. Besides, in the assay on SK-MEL-2 melanoma, the growth is 96%.

Take `CCOC(=O)c1cc2c(n1Cc1cc(OC)cc(OC)c1)-c1oncc1CCC2`: the growth was 7.66% (active) in the assay with K-562 leukemia; 8.25% (active) with MALME-3M melanoma; 15.5% with MDA-MB-231 breast; 18.6% with RXF 393 renal; 33.5% in the assay with SF-268 CNS; -16.6% (active) with SF-295 CNS. In addition, the growth in the assay on SF-539 CNS is 2.3% (active); in the assay on UACC-257 melanoma it was 52.9%; with HCT-15 colon, 24.2%; in the assay with HT29 colon, 6.58% (active); with SNB-75 CNS, 16.3%; in the assay with SNB-19 CNS, 28.5%. Further, the growth was 17.3% in the assay with U251 CNS; 33.2% in the assay with PC-3 prostate; 1.12% (active) in the assay on SK-MEL-5 melanoma; 31.6% in the assay on UACC-62 melanoma; 25.3% in the assay on LOX IMVI melanoma; 53.3% in the assay on SK-MEL-28 melanoma. The growth in the assay on SK-MEL-2 melanoma is 41.8%.

In the case of `Cc1ccc2sc3c(NCCCNCCO)nc4ccccc4c3c(=O)c2c1`, the growth in the assay on K-562 leukemia is -48.5% (active); in the assay with MALME-3M melanoma it was 85%; in the assay on MDA-MB-231 breast, 23.8%; in the assay with RXF 393 renal it was 44.5%; with SF-268 CNS, 47.7%; in the assay with SF-295 CNS, 84.2%. Further, the growth with SF-539 CNS is 78.6%; with UACC-257 melanoma it was 72.7%; in the assay with HCT-15 colon it was -8.68% (active); in the assay on HT29 colon, -65% (active); in the assay with SNB-75 CNS, 33.3%; in the assay with SNB-19 CNS, 68.5%. Besides, the growth is -39.5% (active) with U251 CNS; 39.3% with PC-3 prostate; 85.6% with SK-MEL-5 melanoma; -25.3% (active) with UACC-62 melanoma; -27.3% (active) in the assay with LOX IMVI melanoma; 79.8% in the assay with SK-MEL-28 melanoma.

Consider `COC(=O)c1c2c(c(C)[n+]([O-])c1C)C(=O)C=C(NCc1ccc(F)c(F)c1)C2=O`, for which the growth is 1.15% (active) in the assay on K-562 leukemia; -100% (active) in the assay on MALME-3M melanoma; -31.2% (active) with MDA-MB-231 breast; -51% (active) in the assay on RXF 393 renal; -12.2% (active) with SF-268 CNS; -99% (active) in the assay with SF-295 CNS. The growth with SF-539 CNS was -95.7% (active); in the assay with UACC-257 melanoma, -83% (active); with HCT-15 colon, -83.3% (active); in the assay on HT29 colon it was 1.02% (active); in the assay on SNB-75 CNS, -96.7% (active); in the assay with SNB-19 CNS, -67.2% (active). Moreover, the growth is -31.9% (active) with U251 CNS; 3.37% (active) in the assay on PC-3 prostate; -100% (active) with SK-MEL-5 melanoma; -83.9% (active) in the assay with UACC-62 melanoma; -72.7% (active) in the assay with LOX IMVI melanoma; -19.3% (active) with SK-MEL-28 melanoma. Also, the growth in the assay on SK-MEL-2 melanoma is -50.1% (active).

Take `CCOC(=O)c1c(C=O)nc2ccccc2c1/C=C/c1ccc(Cl)cc1`: the growth was 61.7% in the assay with K-562 leukemia; 100% in the assay on MALME-3M melanoma; 87.7% in the assay with MDA-MB-231 breast; 99.5% with RXF 393 renal; 91.2% in the assay on SF-268 CNS; 101% in the assay with SF-295 CNS. The growth in the assay with SF-539 CNS was 90.9%; in the assay with UACC-257 melanoma, 105%; with HCT-15 colon, 89.6%; with HT29 colon, 112%; in the assay with SNB-75 CNS it was 79.7%; in the assay with SNB-19 CNS it was 92.8%. The growth is 92.6% in the assay with U251 CNS; 91.4% with PC-3 prostate; 83.1% with SK-MEL-5 melanoma; 102% in the assay with UACC-62 melanoma; 96.9% with LOX IMVI melanoma; 103% in the assay on SK-MEL-28 melanoma. For the same compound, the growth with SK-MEL-2 melanoma is 105%.

Turning to `COc1cc(C(=O)Nc2ccc(-c3nc4ccccc4[nH]3)cc2)cc(OC)c1OC`, the growth with K-562 leukemia is 15.2%; in the assay on MALME-3M melanoma, 81.3%; in the assay on MDA-MB-231 breast it was 61.4%; in the assay on RXF 393 renal it was 28%; with SF-268 CNS, 55.4%; in the assay on SF-295 CNS, 9.85% (active). The growth in the assay with SF-539 CNS was 34.7%; in the assay with UACC-257 melanoma, 78.1%; with M14 melanoma, 43.5%; in the assay with HT29 colon, 14.8%; in the assay with SNB-75 CNS it was 42.9%; in the assay on SNB-19 CNS, 53.8%. For the same compound, the growth in the assay with U251 CNS was 25%; in the assay with PC-3 prostate it was 52.5%; in the assay on SK-MEL-5 melanoma it was 65.7%; in the assay with UACC-62 melanoma, 47.2%; with LOX IMVI melanoma it was 36%; with SK-MEL-28 melanoma it was 50%. Further, the growth in the assay with SK-MEL-2 melanoma was 105%.

Take `Cc1c(-c2csc(-n3nc(C(F)(F)F)cc3C(F)(F)F)n2)no[n+]1[O-]`: the growth was 93.1% in the assay with K-562 leukemia; 96.8% in the assay on MALME-3M melanoma; 96.5% with MDA-MB-231 breast; 101% in the assay with RXF 393 renal; 96.1% in the assay on SF-268 CNS; 93.9% with SF-295 CNS. The growth was 99.1% with SF-539 CNS; 98.5% in the assay with UACC-257 melanoma; 90.2% with M14 melanoma; 95.4% with HCT-15 colon; 99.2% with HT29 colon; 94.1% in the assay on SNB-19 CNS. The growth was 104% in the assay on U251 CNS; 98.6% in the assay on PC-3 prostate; 89.5% in the assay on UACC-62 melanoma; 99% with LOX IMVI melanoma; 102% in the assay on SK-MEL-28 melanoma; 99.4% in the assay on SK-MEL-2 melanoma.

Turning to `Cc1cccc2c(=O)c3c(sc12)c(N1CCNCC1)nc1ccccc13`, the growth with K-562 leukemia is -23% (active); in the assay with MALME-3M melanoma, 98.6%; in the assay on MDA-MB-231 breast, 56.3%; with RXF 393 renal, 72.2%; in the assay with SF-268 CNS, 76.1%; with SF-295 CNS it was 93.5%. Moreover, the growth in the assay with SF-539 CNS is 75.8%; with UACC-257 melanoma, 96.6%; with HCT-15 colon it was 25.9%; with HT29 colon, 6.4% (active); in the assay with SNB-75 CNS it was 50%; with SNB-19 CNS, 82.6%. Besides, the growth was 59.9% with U251 CNS; 69.9% in the assay on PC-3 prostate; 80.2% in the assay on SK-MEL-5 melanoma; 89.9% in the assay on UACC-62 melanoma; 10.3% with LOX IMVI melanoma; 80.1% with SK-MEL-28 melanoma. In addition, the growth in the assay with SK-MEL-2 melanoma is 98.2%.
